Measured values reported in PubChem BioAssay (NCATS).
Records with an inconclusive call do not appear. Unless noted, calls come from the whole dose curve; as a rule, active = well fitted curve in either direction with a large enough effect (not every such curve was filed as active); inconclusive = small, poorly fitted or top-dose-only effect, or another doubt; inactive = flat fitted curve, though single readings scatter.

Experiments:
[1] = AP1 Signaling Pathway (AID 357); conditions: ME-180 AP-1-bla reporter, EGF-induced, beta-lactamase ratio, 5 h; at 17.2 µM (top of the series) unless noted;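 note: ME-180 reporter cells stimulated with EGF at its EC50 level; % is set by controls: 0 for no effect and ±100 for the full control effect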
Method in brief: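 First, ME-180 AP-1-bla cells were cultured overnight at 37 °C in low-serum Opti-MEM. Next, titrated compounds with EC50 EGF were incubated 5 hours. Finally, CCF4 was added for 2.5 hours and the 460/530 nm ratio recorded.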

[2] = NFAT Signaling Pathway (AID 444); conditions: Jurkat NFAT-bla M1, carbachol, beta-lactamase ratio, 5 h; at 17.2 µM (top of the series) unless noted;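 note: carbachol stimulus at about its EC50 of 1 µM final; % is set by controls: 0 for no effect and ±100 for the full control effect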
Method in brief: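 Jurkat cells with NFAT-driven β-lactamase reporter and co-expressed M1 receptor, stimulated with carbachol (final 1 uM, ~EC50), compound titration, 5 h at 37 °C. CCF4 loaded 1 h at RT; 460/530 nm ratio gave %activity and AC50.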

[3] = Stat Signaling Pathway (AID 446); conditions: ME-180 (cervical carcinoma) SIE beta-lactamase reporter, IL-6 stimulated, 5 h; at 17.2 µM (top of the series) unless noted;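 note: ME-180 cervical cancer cells given 40 pM IL-6 alongside compound; SIE-controlled beta-lactamase reporter measured as 460/530 nm FRET emission ratio; % is set by controls: 0 for no effect and ±100 for the full control effect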
Method in brief: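 Normalization used AC90 stimulation (300 pM IL-6) and AC90 inhibition (125 nM pan-JAK inhibitor at 40 pM IL-6). The underlying signal is SIE-driven beta-lactamase in ME-180 cells after 5 h IL-6 exposure with compound.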

[4] = biological target: Glucocorticoid receptor (Homo sapiens) (UniProt P04150); experiment: GR-GFP Redistribution (AID 450;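 active = compounds whose dose series gives a full or clear partial fitted curve of increased nuclear translocation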; note: potency is the fitted concentration of half-maximal effect)
Glucocorticoid receptor (Homo sapiens), sequence (P04150 whole entry, looked up): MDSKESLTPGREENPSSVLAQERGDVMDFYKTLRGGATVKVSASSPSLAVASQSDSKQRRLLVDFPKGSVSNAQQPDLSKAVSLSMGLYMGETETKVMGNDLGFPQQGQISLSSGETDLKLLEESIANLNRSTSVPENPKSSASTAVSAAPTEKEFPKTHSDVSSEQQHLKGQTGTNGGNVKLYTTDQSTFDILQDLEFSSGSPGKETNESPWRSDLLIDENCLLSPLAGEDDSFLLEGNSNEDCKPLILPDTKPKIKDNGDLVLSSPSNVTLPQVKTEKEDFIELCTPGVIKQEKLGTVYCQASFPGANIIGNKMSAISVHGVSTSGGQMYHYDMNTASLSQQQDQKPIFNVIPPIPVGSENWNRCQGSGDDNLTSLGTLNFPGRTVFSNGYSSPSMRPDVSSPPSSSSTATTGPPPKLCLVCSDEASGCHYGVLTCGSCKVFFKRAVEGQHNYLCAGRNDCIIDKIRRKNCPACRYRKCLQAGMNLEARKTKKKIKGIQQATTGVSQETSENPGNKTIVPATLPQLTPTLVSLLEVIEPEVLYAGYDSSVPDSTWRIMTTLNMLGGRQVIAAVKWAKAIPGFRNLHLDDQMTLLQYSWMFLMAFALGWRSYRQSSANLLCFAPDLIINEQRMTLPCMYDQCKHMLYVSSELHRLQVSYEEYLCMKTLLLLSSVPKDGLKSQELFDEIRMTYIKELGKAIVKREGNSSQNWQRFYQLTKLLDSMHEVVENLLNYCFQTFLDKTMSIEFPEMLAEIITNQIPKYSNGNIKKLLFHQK

Cc1cc(N2C(=O)C(=O)/C(=C(/O)c3ccc(F)cc3)C2c2cccc(Br)c2)no1 (centres undefined)
inactive: activity change, negative = inhibition [1] -7.98% | activity change, negative = inhibition [2] 2.37% | activity, negative = inhibition [3] -29.1% | Potency [4] > 20.6 µM

COC(=O)C1=C(C)N=C2SC(C)C(=O)N2C1/C=C/c1ccccc1OC (centres undefined)
inactive: activity change, negative = inhibition [1] 2.3% | activity change, negative = inhibition [2] -16.8% | activity, negative = inhibition [3] -6.43% | Potency [4] > 20.6 µM

Cc1ccc(C(=O)C2=C(O)C(=O)N(CCN3CCOCC3)C2c2ccccn2)o1 (centres undefined)
inactive: activity change, negative = inhibition [1] -1.65% | activity change, negative = inhibition [2] 8.69% | activity, negative = inhibition [3] 5.67% | Potency [4] > 20.6 µM

CCOC(=O)c1[nH]c2cc3c(cc2c1NC(=O)CN1CCC2(CC1)OCCO2)OCO3
inactive: activity change, negative = inhibition [1] -29.3% | activity change, negative = inhibition [2] 6.91% | activity, negative = inhibition [3] -9.66% | Potency [4] > 20.6 µM

CC1(C)Cc2c(oc3ncn4ncnc4c23)CO1
inactive: activity change, negative = inhibition [1] -9.2% | activity change, negative = inhibition [2] -1.16% | activity, negative = inhibition [3] 7.25% | Potency [4] > 20.6 µM

CN(C)CCCNCCCCNC(=O)/C=N/O
inactive: activity change, negative = inhibition [1] 5.81% | activity change, negative = inhibition [2] 11.9% | activity, negative = inhibition [3] -0.521% | Potency [4] > 20.6 µM

COc1ccc(OC(=O)c2cc3ccccc3o2)cc1
inactive: activity change, negative = inhibition [1] 1.41% | activity change, negative = inhibition [2] -19.7% | activity, negative = inhibition [3] 10.1% | Potency [4] > 20.6 µM

Cc1cc(=O)oc(C)c1C(=O)n1nc(C)c2c1C[C@@H]1[C@H]2C1(C)C
inactive: activity change, negative = inhibition [1] -2.2% | activity change, negative = inhibition [2] -1.13% | activity, negative = inhibition [3] -1.83% | Potency [4] > 20.6 µM

COc1ccc2nc(/N=C(\N)NC(=O)C(C)(C)C)nc(C)c2c1
inactive: activity change, negative = inhibition [1] 1.33% | activity change, negative = inhibition [2] 0.865% | activity, negative = inhibition [3] 0.61% | Potency [4] > 20.6 µM

CCOC(=O)C(C)c1nc2ccccc2[nH]c1=O (centres undefined)
inactive: activity change, negative = inhibition [1] 3.01% | activity change, negative = inhibition [2] -0.784% | activity, negative = inhibition [3] 4.12% | Potency [4] > 20.6 µM

COc1ccc(OCC(O)CN2C(=O)NC(C)(C)C2=O)cc1 (centres undefined)
inactive: activity change, negative = inhibition [1] -11.2% | activity change, negative = inhibition [2] 0.93% | activity, negative = inhibition [3] 9.74% | Potency [4] > 20.6 µM

CCCCOc1ccccc1C(=O)NCCCC(=O)O
inactive: activity change, negative = inhibition [1] -11.8% | activity change, negative = inhibition [2] -5.11% | activity, negative = inhibition [3] 8.07% | Potency [4] > 20.6 µM

O=C1C(=O)N(Cc2cccnc2)C(c2ccccn2)/C1=C(/O)c1ccc(Br)cc1 (centres undefined)
inactive: activity change, negative = inhibition [1] -19.9% | activity change, negative = inhibition [2] 15.2% | activity, negative = inhibition [3] -10.5% | Potency [4] > 20.6 µM

CCOc1c(C)cc2[nH]c(CCC(=O)O)nc2c1C
inactive: activity change, negative = inhibition [1] 7.73% | activity change, negative = inhibition [2] -1.66% | activity, negative = inhibition [3] 7.03% | Potency [4] > 20.6 µM

Cn1c(=O)c2c(nc(NCCCO)n2Cc2cccc(C(F)(F)F)c2)n(C)c1=O
inactive: activity change, negative = inhibition [1] 8.4% | activity change, negative = inhibition [2] 7.97% | activity, negative = inhibition [3] -3.72% | Potency [4] > 20.6 µM

COc1ccc(C=NCCCN2CCOCC2)cc1
inactive: activity change, negative = inhibition [1] -8.54% | activity change, negative = inhibition [2] -2.1% | activity, negative = inhibition [3] -3.86% | Potency [4] > 20.6 µM

O=C(O)CC(SCc1ccc(C(=O)O)o1)C(=O)O (centres undefined)
inactive: activity change, negative = inhibition [1] 7.18% | activity change, negative = inhibition [2] -1.8% | activity, negative = inhibition [3] 0.837% | Potency [4] > 20.6 µM

CCN(CC)CCN1C(=O)C(=O)/C(=C(/O)c2ccc(F)cc2)C1c1ccncc1 (centres undefined)
inactive: activity change, negative = inhibition [1] -7.07% | activity change, negative = inhibition [2] 17.1% | activity, negative = inhibition [3] 1.89% | Potency [4] > 20.6 µM

CC1CN(c2oc(-c3ccccc3Cl)nc2C#N)CC(C)O1 (centres undefined)
inactive: activity change, negative = inhibition [1] 6.37% | activity change, negative = inhibition [2] -6.23% | activity, negative = inhibition [3] 9.86% | Potency [4] > 20.6 µM

N#CC12CCCCC1CC1CCCCC1(C#N)N2Cc1ccccn1 (centres undefined)
inactive: activity change, negative = inhibition [1] 3.99% | activity change, negative = inhibition [2] -14.8% | activity, negative = inhibition [3] 19.1% | Potency [4] > 20.6 µM

CC(C)OC(=O)CC1=NC(=O)CS1
inactive: activity change, negative = inhibition [1] 3.43% | activity change, negative = inhibition [2] 8.36% | activity, negative = inhibition [3] 9.47% | Potency [4] > 20.6 µM

C=COC(=O)CSc1nc(-c2cccs2)ccc1C#N
inactive: activity change, negative = inhibition [1] 4.27% | activity change, negative = inhibition [2] -19.4% | activity, negative = inhibition [3] 12.2% | Potency [4] > 20.6 µM

CCCCCCC(=O)N1CCN(c2cc3c(cc2F)c(=O)c(C(=O)O)cn3CC)CC1
inactive: activity change, negative = inhibition [1] -1.28% | activity change, negative = inhibition [2] 7.84% | activity, negative = inhibition [3] 0.48% | Potency [4] > 20.6 µM

COC(=O)c1ccccc1NC(=O)C1COc2ccccc2O1 (centres undefined)
inactive: activity change, negative = inhibition [1] -7.17% | activity change, negative = inhibition [2] -19.3% | activity, negative = inhibition [3] 2.58% | Potency [4] > 20.6 µM

O=C(c1cccc2ccccc12)N1CCC(N2CCN(c3ccccc3)CC2)CC1
inactive: activity change, negative = inhibition [1] -7.39% | activity change, negative = inhibition [2] -0.0782% | activity, negative = inhibition [3] -1.11% | Potency [4] > 20.6 µM

CCOC(=O)c1[nH]c2ccc(C)cc2c1N
inactive: activity change, negative = inhibition [1] -6% | activity change, negative = inhibition [2] -1.75% | activity, negative = inhibition [3] -1.27% | Potency [4] > 20.6 µM
